Shown are actives, neighbours in structure and some others; about 3.1% of the full set was active somewhere.
PP1 counter: PP1-alpha (human) inhibition in PP5 counter-screen; 320,000 compounds, 0.9% hits; P62136; inhibition, % at 6.7 µM; purified PP1alpha, OMFP fluorescence;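 active = inhibition above the mean inhibition of all tested compounds plus 3 SD, computed separately for each screening campaign, cut at about 15% in these data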
SKKanGAS inh: SKKanGAS growth inhibition; inhibition, % at 7.5 µM; S. pyogenes SKKanGAS, kanamycin growth, BacTiter-Glo, 6 h; 300,000 compounds, 1.3% hits; AID 1662;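 active = mean replicate score, as percent of positive control median, at least 50; inconclusive = mean below 50 but one replicate at or above 50; inactive = mean and every replicate below 50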;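 also: strain carries kanamycin resistance gene driven by streptokinase promoter and grows in 40 µg/ml kanamycin; loss of luminescence reflects streptokinase promoter inhibition or plain growth inhibition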
CSC inhib: cancer stem cell inhibition. cancer stem cell-like cells viability, luminescence. AID 2717. inhibition, % at 7.5 µM. 300,000 compounds, 1.1% hits; in the data active = inhibition above about 75%; inconclusive = no clear call, values can overlap the other calls; tested in HMLE shEcad cells
Beta cell apopt: blocks beta cell apoptosis; INS-1E cytokine-induced death, ATP luminescence, 48 h; percent of positive-control rescue, neutral wells zero; protection from apoptosis, % (test concentration not listed); 300,000 compounds, 0.8% hits; AID 435005;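 active = Every replicate reaches about 75%, or at least half do and their mean reaches it too, limit read from the data; inconclusive = At least half of replicates reach the limit but their mean does not; inactive = Under half of replicates reach the limit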;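 also: higher means more ATP so stronger rescue from cytokine killing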
PP5 primary: PP5 (human) phosphatase inhibition. 320,000 compounds, 0.18% hits. purified PP5c, OMFP substrate fluorescence. P53041. inhibition, % at 6.7 µM;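 active = inhibition above the campaign's mean inhibition across all tested compounds plus 3 SD, cut at about 9.5% in these data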
Target sequence (P53041 whole entry, looked up): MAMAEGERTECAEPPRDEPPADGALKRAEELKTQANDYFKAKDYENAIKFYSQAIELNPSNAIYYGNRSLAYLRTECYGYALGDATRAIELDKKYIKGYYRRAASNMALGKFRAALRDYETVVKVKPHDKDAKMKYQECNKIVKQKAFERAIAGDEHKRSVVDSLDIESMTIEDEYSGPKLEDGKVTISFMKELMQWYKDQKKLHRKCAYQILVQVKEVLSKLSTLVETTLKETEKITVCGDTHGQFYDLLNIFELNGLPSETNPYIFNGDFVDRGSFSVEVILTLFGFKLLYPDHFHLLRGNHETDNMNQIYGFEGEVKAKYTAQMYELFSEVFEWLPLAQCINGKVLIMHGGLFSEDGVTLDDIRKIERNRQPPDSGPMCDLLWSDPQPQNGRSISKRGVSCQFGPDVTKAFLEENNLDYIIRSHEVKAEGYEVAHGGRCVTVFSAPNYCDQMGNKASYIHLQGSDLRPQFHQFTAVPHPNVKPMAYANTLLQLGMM
Large screens that a line does not name were inactive.

CCN1CCCC1CNC(=O)c1ccc(Sc2ccccc2Cl)c([N+](=O)[O-])c1 (stereo not given)	none
COc1cc([N+](=O)[O-])ccc1NC(=S)NNC(=O)c1ccc2c(c1)OCO2	none
CCCCn1c(/C=C/c2ccco2)nc2ccccc21	none
COc1ccc(CN2C(=O)c3ccccc3C(/C=N\OCc3ccc(C)cc3)C2=O)cc1 (stereo not given)	SKKanGAS inh 106.2 (no result: Beta cell apopt)
O=C(NCc1ccc(F)cc1)N1CCN(C(=O)c2ccccc2)CC1	none (no result: SKKanGAS inh, CSC inhib, Beta cell apopt)
COc1cccc(/C=N/NC(=S)NC2CC3CC2C2C=CCC32)c1O (stereo not given)	SKKanGAS inh 109
CC(C)=CCc1c(O)ccc(C(=O)Cc2ccccc2)c1O	CSC inhib 97
O=C(Nc1nnc(SCc2ccc(F)cc2)s1)C1=COCCO1	none (no result: SKKanGAS inh, CSC inhib, Beta cell apopt)
CN1CCC/C1=C1/C(=O)N(c2ccccc2)N=C1NC(=O)Nc1cccc(Cl)c1	none
CCNc1nc(Oc2c(Cl)cccc2Cl)cc(C(F)(F)F)n1	SKKanGAS inh 53.1, CSC inhib inconclusive
O=C(Nc1ccc(-c2nc3ccccc3o2)cc1)c1ccc(N2CCOCC2)c([N+](=O)[O-])c1	Beta cell apopt 98.6
COc1cc(C(=O)N/N=C(\Cc2ncc[nH]2)c2ccccc2)cc(OC)c1OC	CSC inhib 91 (no result: SKKanGAS inh)
Cc1nc(C(=O)N2CCc3c([nH]c4ccccc34)C2c2cc(F)ccc2F)cs1 (stereo not given)	none
O=C(Nc1ccccc1C(=O)Nc1nnc(C(F)(F)F)s1)c1ccccc1	SKKanGAS inh 97, CSC inhib 195
O=C(Nc1ccc(Cl)cc1)Nc1nc(-c2sccc2Br)cs1	none
O=C(CSc1nc(-c2ccc(F)cc2)nc2ccc(F)cc12)Nc1cccc(C(=O)O)c1	SKKanGAS inh 67.6
CN1CCN(S(=O)(=O)c2ccc(N3CCN(c4ccc(O)cc4)CC3)c([N+](=O)[O-])c2)CC1	none
COc1cc2c(C#N)c(N3CCN(c4ccccc4OC)CC3)nc(N)c2c(N)n1	SKKanGAS inh 72
COc1ccc(/C=C2\CN(Cc3ccccc3)C/C(=C\c3ccc(OC)cc3OC)C2=O)c(OC)c1	PP1 counter 16
O=[N+]([O-])c1cccc(-c2cc(-c3cc(Br)ccc3O)[nH]n2)c1	CSC inhib 97 (no result: Beta cell apopt)
CCCCCc1ccc(-c2ccc(/C=C/C(=O)O)cc2)nc1	none
COc1cccc(NC(=O)c2ccccc2Br)c1	none
Cc1nc(C)c(-c2csc(Nc3cccc(O)c3)n2)s1	none
CC(C)[C@@H]1CC[C@@H](C)c2c(-c3ccccc3)n[nH]c21	SKKanGAS inh 88.1, CSC inhib 100.7
COc1ccc(-c2c[n+]3c(n2-c2ccccc2)SCC3)cc1	none (no result: Beta cell apopt)
Cc1nnc(N/N=C/C(C)c2ccccc2)[nH]c1=O (stereo not given)	none
Cc1cc(Nc2nc3ccccc3nc2Cl)n(-c2ccc([N+](=O)[O-])cc2)n1	Beta cell apopt 77
FC(F)Sc1ccc(NC(=S)NC2CCCC2)cc1	none
COC(=O)CCC(=O)OC1(C)C(=O)C2=CN(CCCCO)C(c3ccc(OC)cc3)=CC2=C(Br)C1=O (stereo not given)	none
O=[N+]([O-])c1ccc(O)c(Nc2ncnc3ccc(Br)cc23)c1	SKKanGAS inh 51
CCCCCCCCN1[C@@H](CC(=O)O)c2cc(C(F)(F)F)ccc2S1(=O)=O	none
O=C(NNC(=O)c1ccc(S(=O)(=O)N2CCCCC2)cc1)c1ccc(F)cc1	none (no result: CSC inhib)
CC(C(=O)NC1C(=O)N2C(C(=O)O)=C(CSc3nnnn3C)CSC12)n1cc(Br)cn1 (stereo not given)	SKKanGAS inh 97
Cc1c(C#N)c2ccccc2n1CC(=O)NC(C)c1ccccc1 (stereo not given)	none
CCOC(=O)c1sc2nc(C)nc(NCc3ccc(Cl)cc3)c2c1C	none
CC(=O)C1=C(C)NC(SCC(=O)c2ccc(-c3ccccc3)cc2)=C(C#N)C1c1cccnc1 (stereo not given)	PP1 counter 27 (no result: SKKanGAS inh)
CCOc1ccc(OCCCC(=O)ON=C(N)c2ccccc2C)cc1	none (no result: SKKanGAS inh, CSC inhib)
COC(=O)c1ccc(/C=C2/SC(=S)N(CCCC(=O)Nc3ccc(O)cc3)C2=O)cc1	PP1 counter 16
CCOC(=O)c1cccc(Nc2nc(-c3cccnc3)nc3ccccc23)c1	CSC inhib 92.1
Cc1cccc(N=N/C(=C\O)C(=O)c2cccs2)c1	CSC inhib 91.6
COc1ccc(-n2c(-c3ccco3)nc3c(cnn3-c3ccccc3C)c2=O)cc1	none (no result: CSC inhib)
Cc1ccc(CN2CCC(=O)N2)cc1	none
Cc1ccc(-n2ncc3c2CCCC3NC(=O)c2ocnc2C)cc1C (stereo not given)	Beta cell apopt 80
N#Cc1cc(-c2ccccc2)nc(NN)n1	none
CCCc1ccc(C(=O)NNc2cccc(C)c2)cc1	CSC inhib 77
COc1cc(C(Nc2ccccn2)c2ccc3ccc(C)nc3c2O)cc(OC)c1O (stereo not given)	none
O=C(COC(=O)C1CC(=O)N(Cc2ccco2)C1)c1ccc(OC(=O)c2ccco2)cc1 (stereo not given)	none (no result: CSC inhib)
COC(=O)C1=C(C)N(Cc2ccccc2)C(=NCCc2c[nH]c3ccccc23)N[C@H]1c1cccc(F)c1	CSC inhib 123 (no result: PP1 counter, SKKanGAS inh, PP5 primary)
CCN(CC)c1ccc(N=Cc2ccc([N+](=O)[O-])o2)cc1	Beta cell apopt 75
CSc1ccc(-c2sc(Nc3ccccc3)n[n+]2-c2ccccc2)cc1	PP1 counter 17
CNC(=S)NNC(=O)Cc1ccc(OC)cc1	none
CNc1cc(-n2nc(C)cc2-c2ccccc2)ncn1	none
CCOc1ccccc1NC(=O)c1cccc(NC(=O)C2CCCC2)c1	none
CC1(C)Cc2c(sc(NC(=O)COc3cccc4ccccc34)c2C#N)C(C)(C)N1	PP1 counter 15
Cc1ccc(C(=O)ONc2ccc(N=O)cc2)cc1	none (no result: CSC inhib)
Cc1ccc([N+](=O)[O-])cc1N(CC(=O)Nc1ccc(S(=O)(=O)Nc2cccc(C(F)(F)F)c2)cc1)S(C)(=O)=O	SKKanGAS inh inconclusive, CSC inhib 100, Beta cell apopt 99
CC(=O)Nc1nnc(S(=O)(=O)N2CCN(c3ccc([N+](=O)[O-])cc3Cl)CC2)s1	SKKanGAS inh 54.7
Cc1cc(C)c(-c2noc(C(=O)OC(C)(C)C)c2C(=O)OC(C)(C)C)c(C)c1	SKKanGAS inh 72
CCCN(CCC)S(=O)(=O)c1ccc(Cl)c(OC)c1	none (no result: CSC inhib)
COC(=O)[C@@]12CCCN1[C@H](c1ccc(-c3cccc(Cl)c3)c(OC)c1)[C@H]1C(=O)N(C)C(=O)[C@H]12	SKKanGAS inh 66
COc1cccc(CNC(=O)CSc2ccc(-c3cccs3)nn2)c1	none

Screening results from PubChem BioAssay.
